Assay results as given in PubChem BioAssay (NCATS).
Results filed as inconclusive are left out. Where a call stands in place of a potency, no number is given. Calls of active or inactive are those of the source. Calls come from the whole dose curve; as a rule, active = well fitted cell-killing curve with a large enough effect; inconclusive = small, poorly fitted or top-dose-only effect; inactive = flat fitted curve, though single readings scatter.

test: qHTS assay to identify small molecule inhibitors of chordoma cells - UCH-2 (AID 1259356); details: UCH-2 chordoma viability, CellTiter-Glo ATP luminescence, 48 h; series mostly up to 46.1 µM
Potency is the fitted concentration of half-maximal effect.

Row | SMILES | Potency
1 | CC(Cc1ccccc1)NC=O (configuration not stated) | inactive
2 | CCN(CC)C(=O)N[C@H]1C[C@@H]2c3cccc4[nH]cc(c34)C[C@H]2N(C)C1 | inactive
3 | CCCC(C)C1(CC)C(=O)NC(=O)NC1=O (configuration not stated) | inactive
4 | CC(C)(O)[C@@H]1[C@H]2OC(=O)[C@@H]1[C@]1(O)C[C@H]3O[C@]34C(=O)O[C@H]2[C@]14C | inactive
5 | C[C@]12CC[C@H]3[C@@H](CCC4=C(Cl)C(=O)CC[C@@]43C)[C@@H]1CC[C@@H]2O | inactive
6 | CC(=O)OC1CN2CCC1CC2 (configuration not stated) | inactive
7 | [2H]C([2H])([2H])[C@H](N)Cc1ccccc1 | inactive
8 | C[C@@H]([C@H](O)c1ccccc1)N(C)C | inactive
9 | CCCCCCCCCC(=O)O[C@H]1CC[C@H]2[C@@H]3CCC4=CC(=O)CC[C@]4(C)[C@H]3CC[C@]12C | inactive
10 | C[C@H]1CCC[C@H](O)CCCCCc2cc(O)cc(O)c2C(=O)O1 | inactive
11 | N#CC1(N2CCCCC2)CCCCC1 | inactive
12 | CCCCCc1cc(O)c2c(c1)OC(C)(C)[C@@H]1CCC(C)=C[C@@H]21 | inactive
13 | Oc1cccc[c]1[Hg][Cl] | 13 µM (active)
14 | CCC/C=C/C=C/C(=O)O[C@H]1/C(=C/C(=O)OC)C[C@H]2C[C@H]([C@@H](C)O)OC(=O)C[C@H](O)C[C@@H]3C[C@H](OC(C)=O)C(C)(C)[C@](O)(C[C@@H]4C/C(=C/C(=O)OC)C[C@H](/C=C/C(C)(C)[C@]1(O)O2)O4)O3 | inactive
15 | F/C(COc1ccc2c(c1)[nH]c1ccccc12)=C1/CN2CCC1CC2 | inactive
16 | CCCCCCCCOC(=O)c1ccccc1C(=O)OCCCCCCCC | inactive
17 | ClC1=C(Cl)[C@]2(Cl)[C@@H]3[C@H]4C[C@H]([C@@H]5O[C@H]45)[C@@H]3[C@@]1(Cl)C2(Cl)Cl | inactive
18 | CCNCC(O)c1cccc(O)c1 (configuration not stated) | inactive
19 | c1ccc2sc(SNC3CCCCC3)nc2c1 | inactive

Row | SMILES | Potency
20 | Cc1ccccc1-n1c(C)nc2ccccc2c1=O | inactive
21 | CO[C@H]1[C@@H](O)C[C@H](O[C@H]2[C@@H](O)C[C@H](O[C@H]3[C@@H](O)C[C@H](O[C@H]4CC[C@@]5(C)[C@H](CC[C@@H]6[C@@H]5C[C@@H](O)[C@]5(C)[C@@H](C7=CC(=O)OC7)CC[C@]65O)C4)O[C@@H]3C)O[C@@H]2C)O[C@@H]1C | 0.058 µM (active)
22 | CCCC(C)(COC(N)=O)COC(=O)NC1CC1 (configuration not stated) | inactive
23 | CN(C)CCCCCCN(C)C (tested in a mixture with another compound) | inactive
24 | NCC[C@H](O)C(=O)N[C@@H]1C[C@H](N)[C@@H](O[C@H]2O[C@H](CN)[C@@H](O)[C@H](O)[C@H]2N)[C@H](O[C@@H]2O[C@H](CO)[C@@H](O)[C@H]2O)[C@H]1O | inactive
25 | O=c1ccc2cc(O[C@@H]3O[C@H](CO)[C@@H](O)[C@H](O)[C@H]3O)c(O)cc2o1 | inactive
26 | O=C1C[C@@H]2OCC=C3CN4CC[C@]56c7ccccc7N1[C@H]5[C@H]2[C@H]3C[C@H]46 | inactive
27 | C[C@]12CC[C@H]3[C@@H](CC[C@@]45O[C@@H]4C(O)=C(C#N)C[C@]35C)[C@@H]1CC[C@@H]2O | inactive
28 | ClCC1CO1 (configuration not stated) | inactive
29 | O=C1OC2(c3cc(Br)c(O)cc3Oc3c2cc(Br)c(O)[c]3[Hg])c2ccccc21 (configuration not stated) | inactive
30 | CC(=O)[C@H]1CC[C@H]2[C@@H]3CC[C@@H]4C[C@H](O)CC[C@]4(C)[C@H]3CC[C@]12C | inactive
31 | C[C@H]1CC[C@]2(NC1)O[C@H]1C[C@H]3[C@@H]4CC[C@H]5C[C@@H](O)CC[C@]5(C)[C@H]4CC[C@]3(C)[C@H]1[C@@H]2C | inactive
32 | O=c1[nH]cc(N(CCCl)CCCl)c(=O)[nH]1 | inactive
33 | O=[N+]([O-])c1cc(I)c(O)c(I)c1 | inactive
34 | CCC(N)Cc1c[nH]c2ccccc12 (configuration not stated) | inactive
35 | Cc1cccc(C(C)c2cnc[nH]2)c1C (configuration not stated) | inactive
36 | CCC(C)(S(=O)(=O)CC)S(=O)(=O)CC | inactive
37 | COC1=CC=C2[C@H]3Cc4ccc(OC)c5c4[C@@]2(CCN3C)[C@H]1O5 | inactive
